# Measurements: PubChem BioAssay AID1159580 (chemical genetic matrix, 2015)
# The campaign covered roughly 5,500 compounds. About 2,000 (36%) were called active. Roughly 18% stayed inconclusive and do not appear here. This is one part of the list. Unmarked numbers belong to inactive results. Rule as the data show it: active = normalized growth mostly below about 0.91 (no sharp cut-off); inconclusive = no clear call, values can overlap the other calls; inactive = mostly above about 0.92.
# Assay: chemical genetic growth profiling, strain panel (AID 1159580);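 also: tested at 20 µM; growth read once vehicle control cultures reached saturation at 30 °C; 1 = growth at the plate median or of vehicle wells; lower values mean less growth of the strain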
# Conditions: growth OD
# [1] = S. cerevisiae deletion strains, locus YAL013W, strain DEP1, active compounds read low
# [2] = S. cerevisiae deletion strains, locus YBR229C, strain ROT2, active compounds read low
# [3] = S. cerevisiae deletion strains, locus YDL101C, strain DUN1, active compounds read low
# [4] = S. cerevisiae deletion strains, locus YDR150W, strain NUM1, active compounds read low
# [5] = S. cerevisiae deletion strains, locus YEL061C, strain CIN8, active compounds read low
# [6] = S. cerevisiae deletion strains, locus YGR078C, strain PAC10, active compounds read low
# [7] = S. cerevisiae deletion strains, locus YHR030C, strain SLT2, active compounds read low
# [8] = S. cerevisiae deletion strains, locus YJR043C, strain POL32, active compounds read low
# [9] = S. cerevisiae deletion strains, locus YJR075W, strain HOC1, active compounds read low
# [10] = S. cerevisiae deletion strains, locus YLR039C, strain RIC1, active compounds read low
# [11] = S. cerevisiae deletion strains, locus YLR262C, strain YPT6, active compounds read low
# [12] = S. cerevisiae deletion strains, locus YMR263W, strain SAP30, active compounds read low
# [13] = S. cerevisiae deletion strains, locus YMR307W, strain GAS1, active compounds read low
# [14] = S. cerevisiae deletion strains, locus YNL128W, strain TEP1, active compounds read low
# [15] = S. cerevisiae deletion strains, locus YNL153C, strain GIM3, active compounds read low
# [16] = S. cerevisiae deletion strains, locus YNL322C, strain KRE1, active compounds read low
# [17] = S. cerevisiae deletion strains, locus YOL006C, strain TOP1, active compounds read low
# [18] = S. cerevisiae deletion strains, locus YPL055C, strain LGE1, active compounds read low
# [19] = S. cerevisiae deletion strains, locus YPL241C, strain CIN2, active compounds read low
# [20] = S. cerevisiae deletion strains, locus YAL040C, strain CLN3, active compounds read low
# [21] = S. cerevisiae deletion strains, locus YDR363W, strain ESC2, active compounds read low
# [22] = S. cerevisiae deletion strains, locus YER002W, strain NOP16, active compounds read low
# [23] = S. cerevisiae deletion strains, locus YNL175C, strain NOP13, active compounds read low
# [24] = S. cerevisiae deletion strains, locus YNL197C, strain WHI3, active compounds read low
# [25] = S. cerevisiae deletion strains, locus YNL224C, strain SQS1, active compounds read low
# [26] = S. cerevisiae deletion strains, locus YOR083W, strain WHI5 (second series), active compounds read low
# [27] = S. cerevisiae deletion strains, locus YCL061C, strain MRC1 (second series), active compounds read low
structure (smiles),measurement,setting,value
Cc1cccc(Nc2ccncc2S(=O)(=O)NC(=O)NC(C)C)c1,normalized growth,[1],1.01
same,normalized growth,"S. cerevisiae deletion strains, locus YBR021W, strain FUR4, active compounds read low",1.02
same,normalized growth,[2],1.01
same,normalized growth,"S. cerevisiae deletion strains, locus YCL029C, strain bik1, active compounds read low",1.02
same,normalized growth,"S. cerevisiae deletion strains, locus YDL035C, strain GPR1, active compounds read low",1.02
same,normalized growth,"S. cerevisiae deletion strains, locus YDL074C, strain BRE1, active compounds read low",1.01
same,normalized growth,[3],1.02
same,normalized growth,"S. cerevisiae deletion strains, locus YDL134C, strain PPH21, active compounds read low",1
same,normalized growth,"S. cerevisiae deletion strains, locus YDL185W, strain tfp1, active compounds read low",1.02
same,normalized growth,"S. cerevisiae deletion strains, locus YDL192W, strain arf1, active compounds read low",1.03
same,normalized growth,"S. cerevisiae deletion strains, locus YDR101C, strain arx1, active compounds read low",1.02
same,normalized growth,[4],1.02
same,normalized growth,"S. cerevisiae deletion strains, locus YDR162C, strain NBP2, active compounds read low",1.01
same,normalized growth,"S. cerevisiae deletion strains, locus YDR318W, strain mcm21, active compounds read low",1.03
same,normalized growth,"S. cerevisiae deletion strains, locus YDR388W, active compounds read low",1.02
same,normalized growth,"S. cerevisiae deletion strains, locus YDR502C, strain sam2, active compounds read low",1.02
same,normalized growth,[5],1.01
same,normalized growth,"S. cerevisiae deletion strains, locus YER110C, active compounds read low",1.03
same,normalized growth,"S. cerevisiae deletion strains, locus YER155C, strain BEM2, active compounds read low",0.999
same,normalized growth,"S. cerevisiae deletion strains, locus YER167W, strain BCK2, active compounds read low",1.01
same,normalized growth,"S. cerevisiae deletion strains, locus YGL078C, strain dbp3, active compounds read low",1.02
same,normalized growth,"S. cerevisiae deletion strains, locus YGL086W, strain mad1, active compounds read low",1.02
same,normalized growth,"S. cerevisiae deletion strains, locus YGL248W, strain PDE1, active compounds read low",1.01
same,normalized growth,[6],1.05
same,normalized growth,"S. cerevisiae deletion strains, locus YGR135W, strain pre9, active compounds read low",1.01
same,normalized growth,"S. cerevisiae deletion strains, locus YGR229C, strain SMI1, active compounds read low",1.04
same,normalized growth,"S. cerevisiae deletion strains, locus YGR252W, strain gcn5, active compounds read low",1.08
same,normalized growth,[7],1.01
same,normalized growth,"S. cerevisiae deletion strains, locus YHR079C, strain IRE1 (second series), active compounds read low",1.01
same,normalized growth,"S. cerevisiae deletion strains, locus YHR094C, strain hxt1, active compounds read low",1.02
same,normalized growth,"S. cerevisiae deletion strains, locus YHR129C, strain ARP1, active compounds read low",1
same,normalized growth,"S. cerevisiae deletion strains, locus YHR200W, strain rpn10, active compounds read low",1.03
same,normalized growth,"S. cerevisiae deletion strains, locus YIL066C, strain RNR3, active compounds read low",1.04
same,normalized growth,"S. cerevisiae deletion strains, locus YIL125W, strain kgd1, active compounds read low",1.01
same,normalized growth,"S. cerevisiae deletion strains, locus YIR030C, strain dcg1, active compounds read low",1.02
same,normalized growth,"S. cerevisiae deletion strains, locus YJL095W, strain BCK1, active compounds read low",1.02
same,normalized growth,"S. cerevisiae deletion strains, locus YJL134W, strain LCB3, active compounds read low",1.01
same,normalized growth,"S. cerevisiae deletion strains, locus YJL168C, strain set2, active compounds read low",1.02
same,normalized growth,"S. cerevisiae deletion strains, locus YJL187C, strain SWE1 (second series), active compounds read low",1.02
same,normalized growth,[8],1.04
same,normalized growth,[9],1.01
same,normalized growth,"S. cerevisiae deletion strains, locus YKL009W, strain mrt4, active compounds read low",1.01
same,normalized growth,"S. cerevisiae deletion strains, locus YKL068W, active compounds read low",1.01
same,normalized growth,"S. cerevisiae deletion strains, locus YKL085W, strain MDH1 (second series), active compounds read low",0.986
same,normalized growth,"S. cerevisiae deletion strains, locus YKL085W, strain MDH1, active compounds read low",0.986
same,normalized growth,"S. cerevisiae deletion strains, locus YKL190W, strain CNB1, active compounds read low",1.03
same,normalized growth,"S. cerevisiae deletion strains, locus YKR001C, strain vps1, active compounds read low",1.03
same,normalized growth,[10],1.04
same,normalized growth,"S. cerevisiae deletion strains, locus YLR058C, strain SHM2, active compounds read low",1.01
same,normalized growth,"S. cerevisiae deletion strains, locus YLR102C, strain apc9, active compounds read low",1.02
same,normalized growth,[11],1.03
same,normalized growth,"S. cerevisiae deletion strains, locus YLR268W, strain sec22, active compounds read low",1.02
same,normalized growth,"S. cerevisiae deletion strains, locus YLR330W, strain CHS5, active compounds read low",1.01
same,normalized growth,"S. cerevisiae deletion strains, locus YLR342W, strain FKS1 (second series), active compounds read low",1.06
same,normalized growth,"S. cerevisiae deletion strains, locus YLR371W, strain rom2, active compounds read low",1.03
same,normalized growth,"S. cerevisiae deletion strains, locus YLR418C, strain cdc73, active compounds read low",1.01
same,normalized growth,"S. cerevisiae deletion strains, locus YML016C, strain PPZ1, active compounds read low",1.01
same,normalized growth,"S. cerevisiae deletion strains, locus YML032C, strain rad52, active compounds read low",1.03
same,normalized growth,"S. cerevisiae deletion strains, locus YML124C, strain tub3, active compounds read low",1.02
same,normalized growth,"S. cerevisiae deletion strains, locus YMR078C, strain ctf18, active compounds read low",1.03
same,normalized growth,"S. cerevisiae deletion strains, locus YMR223W, strain ubp8, active compounds read low",1.03
same,normalized growth,[12],1.02
same,normalized growth,[13],1.05
same,normalized growth,"S. cerevisiae deletion strains, locus YNL067W, strain RPL9B, active compounds read low",1.01
same,normalized growth,[14],1.02
same,normalized growth,[15],1
same,normalized growth,"S. cerevisiae deletion strains, locus YNL233W, strain BNI4, active compounds read low",1
same,normalized growth,"S. cerevisiae deletion strains, locus YNL250W, strain rad50, active compounds read low",1.02
same,normalized growth,"S. cerevisiae deletion strains, locus YNL271C, strain bni1, active compounds read low",1.02
same,normalized growth,"S. cerevisiae deletion strains, locus YNL298W, strain CLA4, active compounds read low",1.02
same,normalized growth,"S. cerevisiae deletion strains, locus YNL307C, strain MCK1, active compounds read low",1.03
same,normalized growth,[16],1.02
same,normalized growth,"S. cerevisiae deletion strains, locus YNR052C, strain pop2, active compounds read low",1.03
same,normalized growth,[17],1
same,normalized growth,"S. cerevisiae deletion strains, locus YOL012C, strain htz1",0.913
same,normalized growth,"S. cerevisiae deletion strains, locus YOL147C, strain pex11, active compounds read low",1.02
same,normalized growth,"S. cerevisiae deletion strains, locus YOR061W, strain CKA2, active compounds read low",1.01
same,normalized growth,"S. cerevisiae deletion strains, locus YOR069W, strain VPS5, active compounds read low",1
same,normalized growth,"S. cerevisiae deletion strains, locus YOR136W, strain idh2, active compounds read low",1.03
same,normalized growth,"S. cerevisiae deletion strains, locus YOR144C, strain elg1, active compounds read low",1.03
same,normalized growth,"S. cerevisiae deletion strains, locus YOR184W, strain ser1, active compounds read low",1.03
same,normalized growth,"S. cerevisiae deletion strains, locus YOR316C, strain cot1, active compounds read low",1.02
same,normalized growth,[18],1.04
same,normalized growth,[19],1.03
same,normalized growth,"S. cerevisiae deletion strains, locus YPR119W, strain clb2, active compounds read low",1.02
same,normalized growth,"S. cerevisiae deletion strains, locus YPR141C, strain kar3, active compounds read low",1.02
same,normalized growth,"S. cerevisiae deletion strains, locus YPR163C, strain tif3, active compounds read low",1.03
same,normalized growth,"S. cerevisiae deletion strains, locus YPR167C, strain met16, active compounds read low",1.01
same,normalized growth,"S. cerevisiae deletion strains, strain wtn01, active compounds read low",1
same,normalized growth,"S. cerevisiae strains, strain wild type, active compounds read low",1.04
CC(=O)OCC1=C(C(=O)O)N2C(=O)C(NC(=O)Cc3cccs3)C2SC1 (centres undefined),normalized growth,[1],1.01
same,normalized growth,[20],0.993
same,normalized growth,[21],1
same,normalized growth,[22],1.03
same,normalized growth,[9],0.995
same,normalized growth,[15],1.03
same,normalized growth,[23],1.01
same,normalized growth,[24],1.05
same,normalized growth,[25],1.03
same,normalized growth,[26],1.05
OC1(c2ccc(Cl)cc2)CSc2nc3cc(C(F)(F)F)ccc3n21 (centres undefined),normalized growth,[1],1.03
same,normalized growth,[2],1
same,normalized growth,[3],0.995
same,normalized growth,[4],1.01
same,normalized growth,[5],1.02
same,normalized growth,[6],1
same,normalized growth,[7],1.02
same,normalized growth,"S. cerevisiae deletion strains, locus YHR087W, strain rtc3, active compounds read low",1.03
same,normalized growth,[8],1.01
same,normalized growth,[9],1
same,normalized growth,[10],1.09
same,normalized growth,"S. cerevisiae deletion strains, locus YLR058C, strain SHM2 (second series), active compounds read low",1.02
same,normalized growth,"S. cerevisiae deletion strains, locus YLR085C, strain ARP6, active compounds read low",1.11
same,normalized growth,[11],1.12
same,normalized growth,"S. cerevisiae deletion strains, locus YML094W, strain GIM5, active compounds read low",1.07
same,normalized growth,"S. cerevisiae deletion strains, locus YMR219W, strain ESC1, active compounds read low",1.01
same,normalized growth,[12],1.02
same,normalized growth,[15],0.991
same,normalized growth,"S. cerevisiae deletion strains, locus YNL298W, strain CLA4 (second series), active compounds read low",1.1
same,normalized growth,[16],1.02
same,normalized growth,"S. cerevisiae deletion strains, locus YNR030W, strain Alg12, active compounds read low",1.09
same,normalized growth,[17],1.08
same,normalized growth,[18],0.998
same,normalized growth,[19],1.04
same,normalized growth,"S. cerevisiae deletion strains, locus YPR135W, strain CTF4, active compounds read low",1.02
CN1CCN(c2ccc3ccccc3n2)CC1,normalized growth,[20],1.04
same,normalized growth,[27],0.996
same,normalized growth,[4],1
same,normalized growth,[21],0.982
same,normalized growth,[22],1
same,normalized growth,[6],1.01
same,normalized growth,[9],0.982
same,normalized growth,[13],1
same,normalized growth,[23],1.02
same,normalized growth,[24],1
same,normalized growth,[25],1.01
same,normalized growth,[16],0.982
same,normalized growth,[26],1.03
same,normalized growth,[18],0.925
same,normalized growth,[19],0.993
CN1CCN(c2nc3cc(C(F)(F)F)ccc3n3cccc23)CC1,normalized growth,[20],1
same,normalized growth,[27],0.985
same,normalized growth,[21],0.908
same,normalized growth,[22],1.01
same,normalized growth,[6],1.01
same,normalized growth,[9],0.971
same,normalized growth,[12],1
same,normalized growth,[13],0.867 (active)
same,normalized growth,[14],1.05
same,normalized growth,[15],0.88
same,normalized growth,[24],1.06
same,normalized growth,[25],1.03
same,normalized growth,[16],0.972
same,normalized growth,[26],0.919
